The text below walks through data of PubChem BioAssay AID2685 (National Center for Advancing Translational Sciences (NCATS), 2010).

Out of some 320,000 compounds screened, about 2,100 (0.66%) were called active. Inconclusive results (about 53%) are left out. The sample holds actives, similar compounds and a random draw of the others, so the mix is not that of the screen. Calls follow the shape of the dose curve; as a rule, active = well fitted inhibition curve with a large enough effect in the signal ratio, with a control signal flat (not every such curve was filed as active); inconclusive = small, poorly fitted or top-dose-only effect, or effect the other way, or a change in a side signal; inactive = flat fitted curve, though single readings scatter; the % refers to the signal ratio.
Potency is read from the fitted curve at half-maximal effect.

This assay in a line: qHTS Assay for Lipid Storage Modulators in Drosophila S3 Cells.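 As to cell number change: cells counted by Cell Tracker Red CMTPX staining in the red channel.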 As to lipid storage change, negative = inhibition: % is scaled to controls: 0 for no effect and ±100 for the full control effect. The settings on record: BODIPY lipid droplet fluorescence, 18-24 h, cells fed with added oleic acid; cell number change: measured here: cell count max response; series mostly up to 46.1 µM; lipid storage change, negative = inhibition: at the top concentration. The text has this:
NIH Molecular Libraries Probe Production Centers Network [MLPCN] NIH Chemical Genomics Center [NCGC] MLPCN Grant: 1 R03 MH085686-01 Assay Submitter (PI): Beller, Mathias; Max-Planck-Institut fur Biophysikalische Chemie NCGC Assay Overview: Storing lipids as a reservoir for energy or the anabolism of elementary metabolites is a common feature of probably all cells and is conserved from bacteria to humans. The universal cellular lipid storage organelle is the so-called lipid storage droplet (LD). Although ubiquitous, LDs share a simple structure composed of a hydrophobic core that harbors the storage lipids, which is shielded by a droplet-specific phospholipid monolayer to which proteins are attached. The current model of LD biogenesis involves an incorporation of the lipid core into the membrane leaflets of the endoplasmic reticulum (ER) followed by a subsequent budding-like maturation of a LD, which ultimately pinches off. Once released, LD volume can increase by localized lipogenesis or fusion of existing droplet. Storage lipids are re-mobilized enzymatically by lipase activity. Lipase regulation in the adipocyte is heavily studied and involves multiple components including catecholamine signaling, the LD-associated proteins Perilipin and comparative gene identification (CGI-58) and at least two lipases named hormone sensitive lipase (HSL) and adipocyte triglyceride lipase (ATGL). LD regulation outside of the adipocyte is poorly understood and only few components are known. However, there is an urgent need to learn more about ectopic fat depots as mislocalized storage of lipids, for example in the liver or muscle, is an eminent health problem associated with insulin resistance or the metabolic syndrome. We developed a laser-scanning cytometer assay to enable 1,536-well screening and combined the results of the small molecules screen with an RNAi database based on lipid storage.
Triacsin C (Sigma-Aldrich T-4540), an inhibitor of long-chain fatty acyl CoA synthetase that blocks synthesis of triglycerides, was used as a positive control for lipid under-storage. A total of 23 nL of compound solution of different concentrations were transferred to the assay plates using a Kalypsys pin tool equipped with a 1,536-pin array containing 10-nL slotted pins (FP1S10, 0.457-mm diameter, 50.8 mm long; V&P Scientific). One microliter of oleic acid (400 uM) was added, and the plate was lidded with stainless steel rubber gasket lined lids containing pinholes. […] Fluorescence was detected by excitation of the fluorophores with a 488-nm laser on an Acumen Explorer (TTP Lab Tech). The total intensity in channel 2 (500-530 nm) reflected lipid droplet accumulation. Cells were detected using channel 3 (575-640 nm) with 5-um width and 100-um depth filters. The ratio of the number of objects in PMT channel 2 over the number of objects in PMT channel 3 was also calculated. Percent activity was computed relative to an internal control (100% inhibited lipid droplet deposition due to the presence of 20 uM Triacsin C), which was added to 32 wells/plate.
(In general: In qHTS, concentration-response curves come from the screen itself.)
For the molecule `CCOc1ccc(OCCN2CCCCC2)cc1`, the “lipid storage change, negative = inhibition” value is -4.06% (inactive) and the cell number change is -0.326%.
For `CC(C)CN(CC(C)C)S(=O)(=O)N1CCC(C(=O)NCc2ccco2)CC1` the same measures were 2.25% (inactive) and -10.2%.
Turning to `CCNC(=S)N1CCc2cc(OC)c(OC)cc2C1COc1ccccc1OC` (configuration not stated), the Potency was 11.6 µM (active) and the cell number change was found to be -25.8%.
Take `CCOC(=O)c1cc(C)n(S(=O)(=O)c2ccc(C)cc2)c1C`: the “lipid storage change, negative = inhibition” value was -11.4% (inactive) and the cell number change was -10.7%.
For `CC(C)Nc1nc(SC(C)C(=O)Nc2ccccc2)nc(N(C)C)n1` (configuration not stated), the Potency is 8.2 µM (active) and the cell number change was -27.6%.
With `CCOc1ccc(-n2ccnc(SCC(=O)NC3CCCC3)c2=O)cc1`, the molecule was called inactive.
Regarding `CC1CCN(C(=O)C2CCN(c3ncnc4c3nc3n4CCCCC3)CC2)CC1`, the Potency is 3.66 µM (active) and the cell number change turned out to be -15%.
With `CC(C)CCN1CC(C(=O)NC(C)C)CC1=O` (configuration not stated), the “lipid storage change, negative = inhibition” value was 1.74% (inactive) and the cell number change is -5.32%.
For `Cc1cccc(C)c1NC(=O)CN(C)C(=O)c1cccc(-n2cccc2)c1`, the lipid storage change, negative = inhibition was 9.6% [at 0.0737 µM] (inactive).
With `COc1ccc(NC(=O)CCN2CCCCC2)cc1`, the Potency is 18.4 µM (active) and the cell number change was -13.9%.
As for `CCc1ccc(CN(C(=O)c2oc3ccccc3c2C)C2CCS(=O)(=O)C2)cc1` (configuration not stated), the molecule was called inactive and the cell number change was 23.1%.
In the case of `COc1ccc(C(C[N+](=O)[O-])n2nc(C)cc2C)cc1` (configuration not stated), the Potency was 5.17 µM (active) and the cell number change is -16.7%.
As for `CCC1=C(OC(=O)N(CC)CC)N2C(=O)OC(=NCc3ccccc3)[C@]2(C)[C@H]2C1=CC[C@H]1C(=O)N(c3ccccc3)C(=O)[C@H]12`, the “lipid storage change, negative = inhibition” value was 10.2% (inactive) and the cell number change was 11.7%.
As for `Cc1ccc(NC(=O)c2sc3nc(N4CCOCC4)c4c(c3c2N)CC(C)(C)OC4)cc1`, the “lipid storage change, negative = inhibition” value is 27.3% (inactive).
Take `Cc1ccc(C(=O)O)cc1S(=O)(=O)N1CCC(C(=O)O)CC1`: the call was inactive and the cell number change is -0.135%.
`COc1cccc(CNC(=O)CCn2c(=O)c3cccn3c3cccnc32)c1`: the “lipid storage change, negative = inhibition” value is -26% (inactive) and the cell number change came to 1.83%.
For `Cc1nn(C)c(C)c1/C=N/NC(=O)CCn1nc(C)c([N+](=O)[O-])c1C`, in that order: 9.31% (inactive) and -10.6%.
For `CCOc1ccc(NS(=O)(=O)c2ccc(C(=O)N3CCCC(C)C3)cc2)cc1` (configuration not stated), in that order: 18.3% (inactive) and 20.5%.
For `COc1cccc(CNC(=O)C(=O)NCCC2CCCCN2S(=O)(=O)c2ccccc2)c1` (configuration not stated), in that order: 23.2% (inactive) and -8.33%.
With `CN(C)CCOc1ccccc1-c1ccccc1`, the Potency was 23.1 µM (active) and the cell number change was -29.9%.
On to `CCc1nc(SCC(=O)NCc2ccccc2)c2c(=O)n(C)c(=O)n(C)c2n1`, for which the “lipid storage change, negative = inhibition” value is 25.2% (inactive).
Turning to `CN(C)C(CNC(=O)c1cc(S(=O)(=O)N(C)c2ccc(F)cc2)ccc1Cl)c1ccco1` (configuration not stated), the “lipid storage change, negative = inhibition” value was 19.2% (inactive).
Consider `O=C(COC(=O)/C=C/c1cccs1)Nc1ccccc1Cl`, for which the “lipid storage change, negative = inhibition” value was -2.77% (inactive) and the cell number change was 11.7%.
On to `Cc1nn(CC(=O)NCCc2ccc(Cl)cc2)c(=O)c2cccn12`, for which the molecule was classed as inactive and the cell number change was 14.2%.
Consider `Cc1c(C(=O)N2CCCCCC2)c(S(=O)(=O)Nc2cccc(F)c2)c(C)n1C`, for which the molecule was called inactive.
`CC(=O)c1ccc(S(=O)(=O)N2CCCc3ccccc32)cc1`: the “lipid storage change, negative = inhibition” value is 11.7% (inactive) and the cell number change stood at 13.2%.
Regarding `O=C(NCC1CCCO1)C1CCN(C2CCN(C(=O)Cc3ccsc3)CC2)CC1` (configuration not stated), the “lipid storage change, negative = inhibition” value was -25.2% (inactive) and the cell number change is -8.37%.
As to `CS(=O)(=O)NCc1ccc(C(=O)NC2CCCCC2)cc1`, the call was inactive.
On to `CC(=O)c1ccccn1`, for which the molecule was classed as inactive and the cell number change is 12.7%.
In the case of `Cc1c(C(=O)NC(C)C)c(-c2ccccc2)nn1-c1ccccc1`, the “lipid storage change, negative = inhibition” value is 6.49% (inactive) and the cell number change is -7.38%.
For `CCOc1ccc(C=NC23CN4CN(CN(C4)C2)C3)cc1`, in that order: -12.4% (inactive) and 8.43%.
Turning to `CCN(CC)S(=O)(=O)c1ccc(S(=O)(=O)N(CC(=O)Nc2ccccc2)Cc2ccco2)cc1`, the “lipid storage change, negative = inhibition” value is -6% (inactive) and the cell number change is -12.6%.
`COc1ccc(-n2ncc(C(=O)NC3CC3)c2C2CCN(C(=O)OC(C)(C)C)CC2)cc1`: the Potency is 9.2 µM (active) and the cell number change was -6.59%.
On to `O=C(COC(=O)C1CCC(=O)N1)Nc1ccc(Cl)cc1Cl` (configuration not stated), for which the molecule was classed as inactive and the cell number change worked out at -17%.
As for `O=C(Nc1ccccc1C(=O)NCCCN1CCOCC1)c1ccc(Cl)cc1`, the “lipid storage change, negative = inhibition” value was -5.38% (inactive) and the cell number change stood at 1.08%.
For `COc1ccc(CC(=O)NCC2CCCN(Cc3ccccc3Cl)C2)cc1` (configuration not stated) the same measures were 16.7% (inactive) and -2.61%.
For `Cc1nc2c(sc3nc(N4CCOCC4)c4c(c32)CC(C)(C)OC4)c(-c2ccccc2)c1C(=O)O`, in that order: 2.47% (inactive) and 21%.
With `CC(C)=CCN1CCN(Cc2cnc(N3CCOCC3)s2)CC1CCO` (configuration not stated), the Potency is 13 µM (active) and the cell number change was -26.5%.
Turning to `CCOC(=O)C1=C(N)N2C(=O)C(C)SC2=C(C(=O)OC)C1c1ccccc1OC` (configuration not stated), the “lipid storage change, negative = inhibition” value was -49.1% (inactive) and the cell number change is -22.7%.
Regarding `OC[C@H]1O[C@@H](O[C@@H]2[C@@H](CO)O[C@@](O)(CO)[C@H]2O)[C@H](O)[C@@H](O)[C@H]1O`, the “lipid storage change, negative = inhibition” value is -21% (inactive).
Turning to `COc1ccc(NC(=O)c2ccc(C(=O)Nc3ccc(OC)cc3OC)cc2)c(OC)c1`, the “lipid storage change, negative = inhibition” value is -1.09% (inactive) and the cell number change came to 1.2%.
For `O=C(NCC(=O)N(Cc1ccccc1)C(C(=O)NC1CCCC1)c1ccncc1)c1ccco1` (configuration not stated), in that order: -5.7% (inactive) and -25%.
In the case of `COC(=O)c1cc(OC)c(OC)cc1NCC(=O)Nc1ccc(C)cc1`, the “lipid storage change, negative = inhibition” value is 4.61% (inactive) and the cell number change was determined as -5.98%.
With `COc1ccc2nc(SCc3ccccc3C)nc(C)c2c1`, the “lipid storage change, negative = inhibition” value was -4.04% (inactive) and the cell number change is -12.5%.
Regarding `O=[N+]([O-])/C=C/c1cn(Cc2ccccc2)c2ccccc12`, the Potency was 10.3 µM (active).
With `Cc1nc2nc[nH]n2c(=O)c1CCOC(=O)c1ccccc1F`, the “lipid storage change, negative = inhibition” value was -6.55% (inactive) and the cell number change was -14.3%.
For `Cc1nc2nc[nH]n2c(=O)c1CCOC(=O)c1c(F)cccc1F`, in that order: -26.8% (inactive) and -14%.
On to `Cc1cccc(C)c1NC(=S)N(CCN(C)C)Cc1cccs1`, for which the molecule was called inactive and the cell number change worked out at -10.3%.
